Test results reported in PubChem BioAssay (EPA / NIEHS).
Inconclusive results are not listed. Activity calls are given as the source filed them. How the source made its calls, unless noted: active means hit-call score of the fitted dose curve at least 0.9, where 1 is the maximum; inactive means score below 0.9.

What was measured:
[1] = ACEA_ER_80hr: ACEA Biosciences xCELLigence Real-Time Cell Analysis on Estrogen Receptor Agonism for Proliferation (AID 2282667; active means hit-call score of the fitted dose curve at least 0.9, where 1 is the maximum); details: T47D proliferation, impedance (xCELLigence), 80 h
Summary of the method: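 Cell-growth kinetics were measured by impedance in T47D cells treated continuously with compound (top 100 uM final, 1:4 steps, 8 points). Activity at 80 h was scored as signal gain over the DMSO baseline.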

[2] = APR_HepG2_CellCycleArrest_24hr: Apredica 24-hour HepG2 Assay for Cell Cycle Arrest (AID 2282905); details: imaging, actives raise or lower the signal;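 further: cell cycle arrest scored as ratio of 2N to 4N nuclear DNA content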
Summary of the method: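 HepG2, 24 hr dosing, 10-pt 0.39–200 uM in duplicate, 0.5% DMSO. Fixed 3.7% formaldehyde, permeabilized 0.5% Triton X-100, Hoechst 33342 2 ug/mL. Imaged 20x; nuclear DNA content quantified; bidirectional fit vs DMSO.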

[3] = APR_HepG2_NuclearSize_24hr: Apredica 24-hour HepG2 Assay for Nuclear Size (AID 2282907); details: high-content imaging, actives raise or lower the signal
Summary of the method: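 HepG2, 24 hr dosing, 10-pt 0.39–200 uM, duplicates, 0.5% DMSO final; 3.7% formaldehyde fix, 0.5% Triton X-100; Hoechst 33342 nuclear stain; ArrayScan HCS, Cell Cycle analysis → nuclear size; bidirectional fit vs DMSO.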

[4] = APR_HepG2_CellLoss_24hr: Apredica 24-hour HepG2 Assay for Cell Loss (AID 2282908); details: high-content imaging
Summary of the method: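 10-pt dose, 0.39–200 uM, n=2/plate; DMSO 0.5% v/v final as negative control. Fix 3.7% formaldehyde 30 min RT, permeabilize 0.5% Triton X-100, stain Hoechst 33342 2 ug/mL, image 20x. Nuclear count, bidirectional fit vs DMSO.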

[5] = APR_HepG2_MicrotubuleCSK_24hr: Apredica 24-hour HepG2 Assay for Microtubule CSK Stabilty (AID 2282909); details: HepG2 microtubule cytoskeleton imaging, actives raise or lower the signal
Summary of the method: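 Human liver HepG2, 24 h dosing, 0.39–200 uM ×10 conc, dup, 0.5% DMSO. 3.7% formaldehyde fix, 0.5% Triton perm, anti-alpha-tubulin (1:200)/Cy5 secondary + Hoechst. HCS imaging, 6 fields/well; gain/loss fit vs DMSO.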

[6] = APR_HepG2_MitoticArrest_24hr: Apredica 24-hour HepG2 Assay for Mitotic Arrest (AID 2282910); details: high-content imaging, actives raise or lower the signal
Summary of the method: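 HepG2 human liver cells were exposed to compounds at 0.39–200 uM (10 concentrations, duplicate) in 0.5% v/v DMSO for 24 hr, then fixed and immunostained for phospho-histone H3 with Hoechst 33342. Mitotic arrest came from HCS fluorescent imaging, fitted bidirectionally against DMSO.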

[7] = APR_HepG2_MitoMass_24hr: Apredica 24-hour HepG2 Assay for Mitochondrial Mass (AID 2282912); details: high-content imaging, actives raise or lower the signal
Summary of the method: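 Mitochondrial mass is read as MitoTracker Red fluorescence intensity from automated imaging, with bidirectional curve fitting relative to DMSO. HepG2 cells received compound (0.39–200 uM, 0.5% DMSO final) for 24 hr and were dye-loaded (250 nM, 30 min) before formaldehyde fixation.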

[8] = APR_HepG2_CellCycleArrest_72hr: Apredica 72-hour HepG2 Assay for Cell Cycle Arrest (AID 2282914); details: high-content imaging, actives raise or lower the signal
Summary of the method: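 Cell cycle arrest in HepG2 was scored from nuclear DNA content after 72 hr compound treatment (0.39–200 uM). Activity, either gain or loss, was fitted against the DMSO baseline.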

[9] = APR_HepG2_CellLoss_72hr: Apredica 72-hour HepG2 Assay for Cell Loss (AID 2282915); details: high-content imaging
Summary of the method: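 HepG2 cells were exposed for 72 hr to compounds at 0.39–200 uM (ten concentrations, duplicate) in 0.5% v/v final DMSO. Nuclei were stained with Hoechst 33342 after 3.7% formaldehyde fixation, imaged at 20x, and counted; fits bidirectional versus DMSO.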

[10] = APR_HepG2_P-H2AX_72hr: Apredica 72-hour HepG2 Assay for H2AX Phosphorylation (AID 2282916); details: imaging, actives raise or lower the signal;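 further: phospho-histone H2A.x immunostain intensity per cell marking DNA damage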
Summary of the method: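 HepG2; cpd 0.39–200 uM ×10 conc, duplicates; 0.5% DMSO; 72 hr. Fix 3.7% formaldehyde 30 min RT, 0.5% Triton X-100 10 min. Anti-phospho-H2A.x 1:200 + Hoechst 2 ug/mL, 60 min RT; ArrayScan imaging.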

[11] = APR_HepG2_MitoMembPot_72hr: Apredica 72-hour HepG2 Assay for Mitochondrial Membrane Potential (AID 2282917); details: imaging, actives raise or lower the signal
Summary of the method: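 HepG2 cells exposed 72 h to compounds at 0.39–200 uM (0.5% v/v DMSO, duplicates); MitoTracker Red CMXRos 250 nM loaded 30 min before 3.7% formaldehyde fixation, imaged by HCS fluorescence. Bidirectional fit versus DMSO.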

[12] = APR_HepG2_MitoticArrest_72hr: Apredica 72-hour HepG2 Assay for Mitotic Arrest (AID 2282918); details: high-content imaging, actives raise or lower the signal
Summary of the method: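 Mitotic arrest in HepG2 is scored from phospho-histone H3 staining after 72 hr dosing across 0.39–200 uM, with DMSO at 0.5% v/v. Nuclei are identified by Hoechst 33342 and fluorescence intensity is quantified per cell.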

[13] = APR_HepG2_MicrotubuleCSK_72hr: Apredica 72-hour HepG2 Assay for Microtubule CSK Stabilty (AID 2282919); details: HepG2 microtubule cytoskeleton, high-content imaging, actives raise or lower the signal
Summary of the method: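 HepG2 human liver cells were dosed for 72 h at ten concentrations from 0.39 to 200 uM in duplicate (0.5% v/v DMSO final). Fixed, permeabilized cells were immunostained for alpha-tubulin (Cy5) with a Hoechst counterstain and imaged at 20x.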

[14] = APR_HepG2_P-H2AX_24hr: Apredica 24-hour HepG2 Assay for H2AX Phosphorylation (AID 2282920); details: high-content imaging, actives raise or lower the signal
Summary of the method: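 Signal comes from a FITC-labeled secondary detecting phospho-histone H2A.x in fixed HepG2 cells, quantified by automated imaging at 20x. Dosing ran 24 hr across 0.39–200 uM with 0.5% v/v DMSO.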

[15] = APR_HepG2_StressKinase_72hr: Apredica 72-hour HepG2 Assay for Stress Kinase (AID 2282921); details: HepG2 stress kinase (phospho-c-Jun) imaging, actives raise or lower the signal
Summary of the method: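 Dose 0.39–200 uM (10 pts, duplicate), 0.5% DMSO; 72 h; fix 3.7% formaldehyde 30 min RT; Triton permeabilize; anti-phospho-c-Jun/Cy3 + Hoechst 60 min RT; image 20x; fit gain/loss vs DMSO.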

[16] = APR_HepG2_StressKinase_24hr: Apredica 24-hour HepG2 Assay for Stress Kinase (AID 2282922); details: HepG2 stress kinase (phospho-c-Jun) imaging, actives raise or lower the signal
Summary of the method: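 HepG2 cells exposed 24 hr to compound at 0.39–200 uM (10 concentrations, duplicate), 0.5% v/v DMSO final. Fixed in 3.7% formaldehyde, permeabilized with Triton X-100, immunolabeled for phospho-c-Jun with Hoechst 33342; HCS fluorescence imaging, bidirectional fit versus DMSO.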

[17] = APR_HepG2_MitoMass_72hr: Apredica 72-hour HepG2 Assay for Mitochondrial Mass (AID 2282924); details: high-content imaging, actives raise or lower the signal;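 further: MitoTracker Red CMXRos stain intensity per cell imaged as mitochondrial mass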
Summary of the method: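 HepG2 cells were exposed for 72 hr to compounds at 0.39–200 uM (ten concentrations, duplicate, 0.5% v/v DMSO final). Live cells were stained with 250 nM MitoTracker Red CMXRos for 30 min, then fixed in 3.7% formaldehyde and imaged by HCS fluorescence.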

[18] = APR_HepG2_MitoMembPot_24hr: Apredica 24-hour HepG2 Assay for Mitochondrial Membrane Potential (AID 2282911); details: imaging, actives raise or lower the signal
Summary of the method: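 Human hepatoma HepG2 cultures received ten compound concentrations up to 200 uM for 24 hr. Membrane-potential dye signal, captured by automated fluorescence microscopy, was scored for gain or loss against DMSO controls.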

[19] = APR_HepG2_p53Act_24hr: Apredica 24-hour HepG2 Assay for p53 Activation (AID 2282913); details: high-content imaging, actives raise or lower the signal;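 further: p53 protein immunofluorescence averaged per cell in HepG2 with Hoechst nuclei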
Summary of the method: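 Automated fluorescence imaging quantifies p53 immunostaining in HepG2 cells after a 24 hr exposure (0.39–200 uM, duplicate, 0.5% DMSO). Nuclei are located by Hoechst 33342 staining.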

[20] = APR_HepG2_p53Act_72hr: Apredica 72-hour HepG2 Assay for p53 Activation (AID 2282923); details: high-content imaging, actives raise or lower the signal;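 further: average cellular p53 protein immunofluorescence intensity in HepG2 cells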
Summary of the method: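 10-pt conc. 0.39–200 uM, duplicate, 0.5% DMSO; 72 hr exposure; 3.7% formaldehyde fix, 0.5% Triton perm; sheep anti-p53/Cy5 + Hoechst; ArrayScan 20x, 6 images/well; gain/loss fit vs DMSO.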

Compound | outcome [1] | outcome [2] | outcome [3] | outcome [4] | outcome [5] | outcome [6] | outcome [7] | outcome [8] | outcome [9] | outcome [10] | outcome [11] | outcome [12] | outcome [13] | outcome [14] | outcome [15] | outcome [16] | outcome [17] | AC50 [18] | outcome [19] | outcome [20]
OC[C@H]1O[C@@](CO)(O[C@H]2O[C@H](CO)[C@@H](O)[C@H](O)[C@H]2O)[C@@H](O)[C@@H]1O | inactive | inactive | inactive | inactive | inactive | inactive | inactive | inactive | inactive | inactive | inactive | inactive | inactive | inactive | inactive | inactive | inactive | – | – | –
CC(C)c1nnc2ccc(-c3ocnc3-c3cc(F)ccc3F)cn12 | inactive | – | – | inactive | – | inactive | inactive | – | inactive | inactive | inactive | inactive | – | inactive | inactive | inactive | inactive | 58.6 nM (active) | inactive | inactive
CC1(C)C(=O)N(Cl)C(=O)N1Cl | inactive | inactive | inactive | inactive | inactive | inactive | inactive | inactive | inactive | inactive | – | – | – | inactive | inactive | inactive | – | – | inactive | inactive
OC[C@H]1O[C@@H]2O[C@H]3[C@H](O)[C@@H](O)[C@@H](O[C@H]4[C@H](O)[C@@H](O)[C@@H](O[C@H]5[C@H](O)[C@@H](O)[C@@H](O[C@H]6[C@H](O)[C@@H](O)[C@@H](O[C@H]7[C@H](O)[C@@H](O)[C@@H](O[C@H]1[C@H](O)[C@H]2O)O[C@@H]7CO)O[C@@H]6CO)O[C@@H]5CO)O[C@@H]4CO)O[C@@H]3CO | inactive | inactive | inactive | inactive | inactive | inactive | inactive | inactive | inactive | inactive | inactive | inactive | inactive | inactive | inactive | inactive | inactive | – | – | –
